# PubChem BioAssay AID651598 (Sanford-Burnham Center for Chemical Genomics, 2012)
# Values joined by “and” are separate entries in the source; they are usually repeats but may differ in a detail not shown here. Equal entries are not always repeated.
# Biological target: Apelin receptor (Homo sapiens) (UniProt P35414)
# Assay: apelin receptor (APJ) antagonists, SAR follow-up, counter-screen for CXCR6 antagonist project, cell-based, beta-arrestin, DiscoveRx, panel, CHO-K1 (AID 651598)
# Settings: CHO-K1 PathHunter beta-arrestin luminescence, antagonist mode; run 5, at 80 µM (top of the series)
# Chain of Apelin receptor (Homo sapiens) (P35414 whole entry, looked up): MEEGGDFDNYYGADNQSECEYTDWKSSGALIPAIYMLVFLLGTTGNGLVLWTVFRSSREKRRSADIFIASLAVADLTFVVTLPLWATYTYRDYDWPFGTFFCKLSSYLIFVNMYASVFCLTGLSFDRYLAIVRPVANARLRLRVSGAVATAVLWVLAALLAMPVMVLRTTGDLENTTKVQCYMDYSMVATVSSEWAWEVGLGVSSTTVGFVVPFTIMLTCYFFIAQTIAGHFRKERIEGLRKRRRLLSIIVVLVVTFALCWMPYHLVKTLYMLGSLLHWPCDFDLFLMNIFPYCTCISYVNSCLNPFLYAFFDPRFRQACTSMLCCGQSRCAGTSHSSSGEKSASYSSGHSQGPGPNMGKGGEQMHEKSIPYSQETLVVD
row,SMILES,inhibition
1,COc1cc(C(=O)NC2CC3CCC(C2)N3CC(=O)Nc2ccccc2)cc(OC)c1OC (stereo not drawn),-14.1% and -9.09%
2,COc1cc(C(=O)NC2CC3CCCC(C2)N3CC(=O)Nc2ccccc2)cc(OC)c1OC (stereo not drawn),11% and 14.6% and 16%
3,COc1cc(C(=O)NC2CCN(CC(=O)Nc3ccccc3)CC2)cc(OC)c1OC,-5.74%
